# Experimental data from PubChem BioAssay (EPA / NIEHS).
# Results filed as inconclusive are left out. Active and inactive are the calls of the source. The calls were made as follows: active = hit-call score of the fitted dose curve at least 0.9, where 1 is the maximum; inconclusive = response in the unintended direction; inactive = score below 0.9.
# Tested on: not listed separately
# Test: ATG_XTT_Cytotoxicity: Cytotoxicity Assessment in the Attagene TRANS-FACTORIAL HepG2 Assay (AID 2283584);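 as to AC50: cells exposed to compound for 24 h before reading; active means loss of viability signal versus DMSO baseline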
# Procedure, shortened: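 XTT readout of cell number in transfected HepG2 cells, 24 h post-dosing; DMSO serves as negative control and baseline, with activity taken as loss of viability signal.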
SMILES,outcome,AC50
[Cu+],inactive,
S=c1[nH][nH]c(=S)s1,inactive,
OC[C@@H](O)[C@H](O)[C@@H](O)[C@@H](O)CO,inactive,
CCCCN(CCO)CCO,inactive,
C=CCOCC(O)CO (configuration not stated),inactive,
c1coc(CNc2ncnc3nc[nH]c23)c1,inactive,
CN(C)c1ccc(C=O)cc1,inactive,
Cc1cccc(O)c1,inactive,
N=C1N=C(N)c2ccccc21,inactive,
CC/C=C\CCOC(=O)C(C)C,inactive,
O=S1(=O)CC=CC1,inactive,
OC[C@H]1O[C@@H](O[C@H]2[C@H](O)[C@@H](O)[C@H](O)O[C@@H]2CO)[C@H](O)[C@@H](O)[C@H]1O,inactive,
CCCCCCCCCCCCN1CCOCC1,inactive,
CC(C)CCOC(=O)CC(C)C,inactive,
CCCCCCC(O)CCOC(C)=O (configuration not stated),inactive,
CCCCCCCCCO,inactive,
CC(=O)OC(C)(C)C1CC=C(C)CC1 (configuration not stated),inactive,
CC(C)COC(=O)c1ccccc1O,inactive,
Cc1ccc(C(C)(C)O)cc1,inactive,
CC1=CC(O)CC(C)(C)C1 (configuration not stated),inactive,

SMILES,outcome,AC50
CCc1cccc(O)c1,inactive,
CCOC(=O)COC(=O)c1ccccc1C(=O)OCC,inactive,
C=C/C(C)=C/C/C=C(\C)CCC=C(C)C,inactive,
CCCCCCOC(C)=O,inactive,
Cc1cc(N)n(-c2ccccc2)n1,inactive,
CCOC(=O)C(=O)OCC,inactive,
CCCCCCCCCCCCOCCOS(=O)(=O)O,,154 µM (active)
CCCCN(CCCC)CCCCCCN(CCCC)CCCC,inactive,
CCCCCc1cccc(=O)o1,inactive,
CC(C)Cc1ccccc1,inactive,
C=C(C)C(=O)OCCN(C)C,inactive,
O=S(=O)(O)CCCN1CCOCC1,inactive,
CCOc1ccc(NC(C)=O)cc1,inactive,
CC/C=C\C#N,inactive,
CCCCOCCOCCOCCO,inactive,
C=CCCCCCCCCC(=O)OCC,inactive,
C=C(C)CCCC(C)CCO (configuration not stated),inactive,
CN(C)C,inactive,
CCCCCCCOC(C)=O,inactive,

# Tested on: not listed separately
# Test: TOX21_p53_BLA_p2_viability: Viability Assessment in the Tox21 HCT-116 p53 Agonism Beta-lactamase Assay, Phase 2 (AID 2283591);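 also: actives lower the ATP signal meaning cytotoxicity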
# Procedure, shortened: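 HCT116 p53-bla cells, 4000/well, dosed after 5 h plating (217-fold dilution of DMSO stocks) and incubated 16 h at 37C. Viability taken as cellular ATP by CellTiter-Glo luminescence after 30 min RT; signal loss marks cytotoxicity.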
row,SMILES,outcome
1,[Cu+],inactive
2,S=c1[nH][nH]c(=S)s1,inactive
3,C=CCOCC(O)CO (configuration not stated),inactive
4,c1coc(CNc2ncnc3nc[nH]c23)c1,inactive
5,Cc1cccc(O)c1,inactive
6,OC[C@H]1O[C@@H](O[C@H]2[C@H](O)[C@@H](O)[C@H](O)O[C@@H]2CO)[C@H](O)[C@@H](O)[C@H]1O,inactive
7,CC(C)CCOC(=O)CC(C)C,inactive
8,CC(=O)OC(C)(C)C1CC=C(C)CC1 (configuration not stated),inactive
9,Cc1ccc(C(C)(C)O)cc1,inactive
10,CC1=CC(O)CC(C)(C)C1 (configuration not stated),inactive
11,CCc1cccc(O)c1,inactive
12,CCOC(=O)COC(=O)c1ccccc1C(=O)OCC,inactive
13,C=C/C(C)=C/C/C=C(\C)CCC=C(C)C,inactive
14,CCCCCCOC(C)=O,inactive
15,Cc1cc(N)n(-c2ccccc2)n1,inactive
16,CCCCCCCCCCCCOCCOS(=O)(=O)O,inactive
17,CCCCCc1cccc(=O)o1,inactive
18,C=C(C)C(=O)OCCN(C)C,inactive
19,O=S(=O)(O)CCCN1CCOCC1,inactive
20,CC/C=C\C#N,inactive
21,CCCCOCCOCCOCCO,inactive
22,C=C(C)CCCC(C)CCO (configuration not stated),inactive
23,CCCCCCCOC(C)=O,inactive

# Molecular target: Cellular tumor antigen p53 (Homo sapiens) (UniProt P04637)
# Sequence (P04637 whole entry, looked up): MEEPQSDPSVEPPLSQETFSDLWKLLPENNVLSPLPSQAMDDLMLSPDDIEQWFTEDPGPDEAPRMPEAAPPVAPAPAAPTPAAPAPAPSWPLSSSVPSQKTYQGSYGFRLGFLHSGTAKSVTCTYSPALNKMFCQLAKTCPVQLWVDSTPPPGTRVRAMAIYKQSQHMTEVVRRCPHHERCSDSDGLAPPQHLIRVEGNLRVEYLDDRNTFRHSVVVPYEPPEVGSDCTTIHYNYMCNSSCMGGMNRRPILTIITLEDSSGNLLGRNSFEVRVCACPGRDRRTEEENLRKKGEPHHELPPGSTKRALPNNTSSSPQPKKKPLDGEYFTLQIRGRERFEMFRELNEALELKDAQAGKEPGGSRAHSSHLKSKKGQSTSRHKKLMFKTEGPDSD
# Test: TOX21_p53_BLA_p2_ratio: Tox21 HCT-116 p53 Agonism Beta-lactamase Assay, Ratio, Phase 2 (AID 2283592)
# Procedure, shortened: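 Readout: blue/green (460/530 nm) FRET emission ratio after 2 h CCF4-AM loading at room temperature, excitation 405 nm. HCT116 p53 bla cells, 16 h compound exposure at 37C, 5% CO2; agonist direction fitted against DMSO baseline.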
SMILES,outcome,AC50
S=c1[nH][nH]c(=S)s1,inactive,
OC[C@@H](O)[C@H](O)[C@@H](O)[C@@H](O)CO,inactive,
CCCCN(CCO)CCO,inactive,
CN(C)c1ccc(C=O)cc1,inactive,
N=C1N=C(N)c2ccccc21,,28.4 µM (active)
CC/C=C\CCOC(=O)C(C)C,inactive,
O=S1(=O)CC=CC1,inactive,
OC[C@H]1O[C@@H](O[C@H]2[C@H](O)[C@@H](O)[C@H](O)O[C@@H]2CO)[C@H](O)[C@@H](O)[C@H]1O,inactive,
CCCCCCCCCCCCN1CCOCC1,inactive,
CCCCCCC(O)CCOC(C)=O (configuration not stated),inactive,
CCCCCCCCCO,inactive,
CC(C)COC(=O)c1ccccc1O,inactive,
Cc1ccc(C(C)(C)O)cc1,inactive,
CC1=CC(O)CC(C)(C)C1 (configuration not stated),inactive,
CCc1cccc(O)c1,inactive,
CCCCCCOC(C)=O,inactive,
CCOC(=O)C(=O)OCC,inactive,
CCCCN(CCCC)CCCCCCN(CCCC)CCCC,inactive,
CC(C)Cc1ccccc1,inactive,
CCOc1ccc(NC(C)=O)cc1,inactive,
CC/C=C\C#N,inactive,
C=CCCCCCCCCC(=O)OCC,inactive,
CN(C)C,inactive,

# Tested on: not listed separately
# Test: TOX21_p53_BLA_p3_viability: Viability Assessment in the Tox21 HCT-116 p53 Agonism Beta-lactamase Assay, Phase 3 (AID 2283593);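 also: cells exposed to compound for 16 h before reading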
# Procedure, shortened: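 HCT116 cells, 4000/well, dosed 5 h after plating by pin transfer (217-fold dilution from DMSO stock) and incubated 16 h at 37C, 5% CO2. Viability read as ATP luminescence with CellTiter-Glo after 30 min at room temperature.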
SMILES,outcome,AC50
OC[C@@H](O)[C@H](O)[C@@H](O)[C@@H](O)CO,inactive,
CCCCN(CCO)CCO,inactive,
C=CCOCC(O)CO (configuration not stated),inactive,
c1coc(CNc2ncnc3nc[nH]c23)c1,inactive,
CN(C)c1ccc(C=O)cc1,inactive,
N=C1N=C(N)c2ccccc21,,13.6 µM (active)
CC/C=C\CCOC(=O)C(C)C,inactive,
O=S1(=O)CC=CC1,inactive,
CCCCCCCCCCCCN1CCOCC1,inactive,
CC(C)CCOC(=O)CC(C)C,inactive,
CCCCCCC(O)CCOC(C)=O (configuration not stated),inactive,
CCCCCCCCCO,inactive,
CC(C)COC(=O)c1ccccc1O,inactive,
C=C/C(C)=C/C/C=C(\C)CCC=C(C)C,inactive,
Cc1cc(N)n(-c2ccccc2)n1,inactive,
CCOC(=O)C(=O)OCC,inactive,
CCCCCCCCCCCCOCCOS(=O)(=O)O,inactive,
CCCCN(CCCC)CCCCCCN(CCCC)CCCC,inactive,
CCCCCc1cccc(=O)o1,inactive,
CC(C)Cc1ccccc1,inactive,
C=C(C)C(=O)OCCN(C)C,inactive,
CCOc1ccc(NC(C)=O)cc1,inactive,
CCCCOCCOCCOCCO,inactive,
C=CCCCCCCCCC(=O)OCC,inactive,
C=C(C)CCCC(C)CCO (configuration not stated),inactive,
CN(C)C,inactive,
CCCCCCCOC(C)=O,inactive,
